From the supplement of paper PMC10981050
Counter-ions that a name gives are not always drawn.

tested on: MARIMO; test: cell viability relative to vehicle control; higher = less cytotoxic; settings: 10 µM; SRSF2 genotype: SRSF2 wt/wt
How it was run: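 Four leukaemia lines, as CRISPR-edited mutant clones and isogenic wild-type clones, were tested against Selleck bioactive, kinase and epigenetic probe libraries after removal of identity-inconsistent compounds. Cells were exposed to a single 10 µM dose for 48 h, and CellTiter-Glo luminescence was then read. Viability was calculated relative to the on-plate vehicle control.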

SMILES	cell viability
CCc1c(O)cc(O)c(C(=O)c2ccc(OCCN3CCOCC3)c(OC)c2)c1CC(=O)N(CCOC)CCOC	25.4%
O=C(NCCS(=O)(=O)c1ccc(C(F)(F)F)cn1)c1ccc(Cl)cc1	102%
Clc1ccc2c(c1)CCc1cccnc1C2=C1CCNCC1 [Desloratadine]	83.5%
Cc1ccc(C(=O)O)c(O)c1 [4-Methylsalicylic acid]	111%
CCC(=O)Nc1cccc(Oc2nc(Nc3ccc(N4CCN(C)CC4)cc3OC)ncc2Cl)c1	68.3%
CN(N=O)C(=O)NC1C(O)OC(CO)C(O)C1O (stereo not given) [Streptozotocin (STZ)]	104%
C=CS(=O)(=O)NC1CCN(C(=O)CNc2cc(I)c(Cl)cc2OC)CC1 [K-Ras(G12C) inhibitor 9]	81.1%
CCCc1nn(C)c2c(=O)[nH]c(-c3cc(S(=O)(=O)N4CCN(C)CC4)ccc3OCC)nc12 [Sildenafil citrate]	108%
CNC(=O)Nc1ccc(-c2nc(N3CC4CCC(C3)O4)c3cnn(C4CCC5(CC4)OCCO5)c3n2)cc1	45%
CO/N=C(\C(=O)N[C@@H]1C(=O)N2C(C(=O)O)=C(CSc3nc(C)c(CC(=O)O)s3)CS[C@H]12)c1csc(N)n1 [Cefodizime Sodium]	112%
COC(=O)C1=C(C)NC(C)=C(C(=O)OCCN2CCN(C(c3ccccc3)c3ccccc3)CC2)C1c1cccc([N+](=O)[O-])c1 (stereo not given) [Manidipine (Manyper)]	58.5%
Cc1cccc(CC(=O)N2CCc3c2ccc(-c2cn(C)c4ncnc(N)c24)c3F)n1	72.5%
CNC1CCCN(c2c(F)cc3c(=O)c(C(=O)O)cn(C4CC4)c3c2OC)C1 (stereo not given) [Balofloxacin]	105%
Cc1ccc(S(=O)(=O)NC(=O)NN2CC3CCCC3C2)cc1 (stereo not given) [Gliclazide (Diamicron)]	111%
CN1CC2c3ccccc3Oc3ccc(Cl)cc3C2C1 (stereo not given) [Asenapine maleate]	78.8%
CC[C@H]1OC(=O)[C@H](C)[C@@H](O[C@H]2C[C@@](C)(OC)[C@@H](O)[C@H](C)O2)[C@H](C)[C@@H](O[C@@H]2O[C@H](C)C[C@H](N(C)C)[C@H]2O)[C@](C)(O)C[C@@H](C)/C(=N\OCOCCOC)[C@H](C)[C@@H](O)[C@]1(C)O [Roxithromycin (Roxl-150)]	105%
CC(C)c1nc(CN(C)C(=O)N[C@H](C(=O)N[C@@H](Cc2ccccc2)C[C@H](O)[C@H](Cc2ccccc2)NC(=O)OCc2cncs2)C(C)C)cs1 [Ritonavir]	95%
Nc1nccc(Oc2ccc3c(C(=O)Nc4cccc(C(F)(F)F)c4)cccc3c2)n1	125%
N[C@@H](Cc1c[nH]c2ccc(O)cc12)C(=O)O [5-hydroxytryptophan (5-HTP)]	103%
CCCOc1ccc2c(c1)CC[C@@H]1[C@@H]2CC[C@]2(C)[C@@H](OC)CC[C@@H]12 [Promestriene]	89.8%
CCOCCn1c(N2CCCN(C)CC2)nc2ccccc21 [Emedastine]	107%
COc1cc2c(c(OC)c1OC)-c1c(cc3c(c1OC)OCO3)C[C@H](C)[C@](C)(O)[C@H]2OC(=O)c1ccccc1 [Schisantherin A]	102%
COc1ccc2c(c1O)-c1c(O)c(OC)cc3c1[C@H](C2)[N+](C)(C)CC3 [Magnoflorine]	105%
NCc1c[nH]c(=S)n1[C@H]1CCc2c(F)cc(F)cc2C1 [Nepicastat hydrochloride]	97.4%
CC(=O)Nc1ccc(OC(=O)c2ccccc2OC(C)=O)cc1 [Benorylate]	100%
CCC(=O)NC[C@@H]1C[C@H]1c1cccc2c1CCO2 [Tasimelteon]	101%
COc1ncnc(NS(=O)(=O)c2ccc(N)cc2)c1OC [Sulfadoxine (Sulphadoxine)]	105%
N[C@@H](Cc1cc(I)c(Oc2cc(I)c(O)c(I)c2)c(I)c1)C(=O)O [Levothyroxine sodium]	104%
C=C(C)[C@@H]1CC[C@]2(C(=O)O)CC[C@]3(C)[C@H](CC[C@@H]4[C@@]5(C)CC[C@H](O)[C@@](C)(CO)[C@@H]5CC[C@]43C)[C@@H]12 [23-Hydroxybetulinic acid]	107%
C[C@]12C=CC(=O)C=C1CC[C@H]1[C@@H]3C[C@@H](O)[C@](O)(C(=O)CO)[C@@]3(C)C[C@H](O)[C@@]12F [Triamcinolone (Aristocort)]	108%
